# According to PubChem BioAssay (EPA / NIEHS):
# Active and inactive are the calls of the source. The calls were made as follows: active = hit-call score of the fitted dose curve at least 0.9, where 1 is the maximum; inactive = score below 0.9.
# Read-out: Bcl-2 (BAD) gene, BAD (gene 572)
# Assay: LTEA_HepaRG_BAD: Life Technologies and Expression Analysis (LTEA) Assay for Bcl-2 (BAD) gene using HepaRG (AID 2283469)
# Details: mRNA level, 48 h; actives raise or lower the signal
# Method: LTEA_HepaRG is a cell based, multiplexed-readout assay that uses HepaRG, a human liver cell line, with measurements taken at 48 hours after chemical dosing on a 96-well plate.LTEA_HepaRG_BAD is one of 102 assay component(s) measured in the LTEA HepaRG cell culture assay. It is a marker of Cell proliferation, survival, death.Data from the assay component LTEA_HepaRG_BAD was analyzed into 1 endpoint. This assay endpoint, LTEA_HepaRG_BAD, was analyzed with bidirectional fitting relative to DMSO as the negative control and baseline of activity. Using a type of inducible reporter, measures of mRNA induction for gain or loss-of-signal activity can be used to understand regulation of transcription factor activity. To generalize the intended target to other relatable targets, this assay endpoint is annotated to the cell cycle intended target family, where the subfamily is Cell proliferation, survival, death.
# A total of 1060 chemcials from the ToxCast library were tested in eight-point concentration-response experiments. Cell culture and cytotoxicity assays were conducted at Thermo Fisher Scientific's Custom Services facility (Madison, WI). A single lot of human HepaRG cells (Thermo Fisher Scientific, Frederick, MD) was used for the cell culture experiments. 96-well format collagen type I coated plates of human HepaRG cells were prepared using established methods. Briefly, cryopreserved HepaRG cells were thawed, plated at a density of approximately 100,000 cells/well in HepaRG Thaw, Plate, and General Purpose media (HPRG770, Thermo Fisher Scientific), and incubated for 48 hours. 0.5% DMSO was selected as vehicle control to balance the requisite need of DMSO in HepaRG cultures to maintain differentiation (for example, baseline metabolism, proportions of hepatocytes vs. cholangiocytes), while enabling further hepatic receptor pathway activation (for example, PXR and CAR) in response to chemical exposure. 48 hours after plating, the culture medium was replaced with HepaRG Serum-Free Incudtion Media. Cells were exposed to each test chemical in duplicate and maintained in CO2 incubators for another 48 hours. Chemical plates were thawed to room temperature and 200x concentrations of treatment groups were prepared. 8-point conentration-reponse curves were made with the highest exposure at 100 uM, followed by half-log dilutions, all in 0.5% DMSO. Each test plate contained variouse controls, induction positive controls (1mM phenobarbital), cytotoxicity positive controls ([…] aflatoxin B1), vehicle controls (0.5% DMSO), and total lysis controls (0.5% DMSO). Cell morphology images were taken using an Essen IncuCyte FLR automated microscope, with six 96-well plates imaged in about 24 minutes. Images were captured and exported and JPEG files. Spent culture media was transfered to black-well plates for the LDH assay, and remaining media was sorted at -80 C for later use. Cells were treated with RLT buffer and frozen until shipped for gene expression analysis. Total RNA was isolated from the cell suspension in 75 uL of Buffer RLT (Qiagen, Germantown, MD 20874) by Quintiles/Expression Analysis (Durham, NC) using a custom isolation procedure. Total RNA from each plate well was transferred to a preamplification plate. Fluidigm's 96.96 Dynamic ArrayTM (Fluidigm, Amsterdam, the Netherlands) technology was used for gene expression analyses by quantitative reverse transcription polymerase chain reaction (qRT-PCR, performed by Quintiles/Expression Analysis, Durham, NC)89. Standard TaqManTM Assays (Applied Biosystems/ThermoFisher Scientific, Foster City, CA) were used to assess the expression of 93 genes selected based on their selectivity and sensitivity to important hepatic receptors known to be modulated by environmental chemicals; importance in human hepatocyte functionality; and hepatotoxicity. […]
Compound,outcome,AC50
CCCCCOC(=O)COc1cc(N2C(=O)C3=C(CCCC3)C2=O)c(F)cc1Cl,inactive,–
C[C@]12C[C@H](O)[C@H]3[C@@H](CCC4=CC(=O)CC[C@@]43C)[C@@H]1CC[C@@H]2C(=O)CO,inactive,–
COC(=O)c1ccccc1C(=O)O,inactive,–
CCCCCCC(C)OC(=O)COc1nc(F)c(Cl)c(N)c1Cl (stereo not given),inactive,–
O=C(c1ccc(O)cc1O)c1ccc(O)cc1O,inactive,–
C=CCOC(Cn1ccnc1)c1ccc(Cl)cc1Cl (stereo not given),inactive,–
COCCO,inactive,–
CN(C)C(=O)Nc1ccc(Cl)c(Cl)c1,inactive,–
CC(C)(C)[C@@H](O)[C@@H](Cc1ccc(Cl)cc1)n1cncn1,inactive,–
CC(=O)[C@H]1CC[C@H]2[C@@H]3CCC4=CC(=O)CC[C@]4(C)[C@H]3CC[C@]12C,inactive,–
CCOC(=O)C(C)Oc1ccc(Oc2nc3ccc(Cl)cc3o2)cc1 (stereo not given),inactive,–
C#CCOC(=O)[C@@H](C)Oc1ccc(Oc2ncc(Cl)cc2F)cc1,inactive,–
N#CSCSc1nc2ccccc2s1,inactive,–
CCN(Cc1c(F)cccc1Cl)c1c([N+](=O)[O-])cc(C(F)(F)F)cc1[N+](=O)[O-],inactive,–
Oc1ccc(C(c2ccc(O)cc2)C(Cl)(Cl)Cl)cc1,inactive,–
CCOC(=O)c1ccc(O)cc1,inactive,–
CCOC(=O)C(C)Oc1ccc(Oc2cnc3cc(Cl)ccc3n2)cc1 (stereo not given),inactive,–
S=C(S)NCCNC(=S)S.[Mn+2].[S-]C([S-])=NCCN=C([S-])[S-].[Zn+2],inactive,–
CC(=O)S[C@@H]1CC2=CC(=O)CC[C@]2(C)[C@H]2CC[C@@]3(C)[C@@H](CC[C@@]34CCC(=O)O4)[C@H]12,inactive,–
N[C@@H](Cc1cc(I)c(Oc2ccc(O)c(I)c2)c(I)c1)C(=O)O,inactive,–

Compound,outcome,AC50
CCCCOCCOCCOCc1cc2c(cc1CCC)OCO2,inactive,–
CCCN(CCC)c1c([N+](=O)[O-])cc(C(F)(F)F)c(N)c1[N+](=O)[O-],inactive,–
CCSC(=O)N(CC(C)C)CC(C)C,inactive,–
CCOC(=O)NCCOc1ccc(Oc2ccccc2)cc1,inactive,–
c1ccc2[nH]c(-c3cscn3)nc2c1,inactive,–
CCCOC(=O)NCCCN(C)C,inactive,–
OB(O)O,inactive,–
COC(=O)CSc1cc(N=c2sc(=O)n3n2CCCC3)c(F)cc1Cl,inactive,–
C[C@]12CC[C@@H]3c4ccc(O)cc4C[C@@H](CCCCCCCCCS(=O)CCCC(F)(F)C(F)(F)F)[C@H]3[C@@H]1CC[C@@H]2O (stereo not given in full),–,45 nM (active)
CCNc1nc(N)nc(Cl)n1,inactive,–
O=C(O)C1(C(=O)Nc2ccc(Cl)cc2Cl)CC1,inactive,–
CCCN(CCC)C(=O)SCC,inactive,–
CCN(CC)C(=O)c1cccc(C)c1,inactive,–
CCCCC(CC)COC(=O)c1ccccc1C(=O)O (stereo not given),inactive,–
CC1(C)C(C=C(Cl)Cl)C1C(=O)OCc1cccc(Oc2ccccc2)c1 (stereo not given),inactive,–
C#C[C@]1(O)CC[C@H]2[C@@H]3CCC4=CC(=O)CC[C@@H]4[C@H]3CC[C@@]21CC,inactive,–
CCCCOC(=O)[C@@H](C)Oc1ccc(Oc2ccc(C(F)(F)F)cn2)cc1,inactive,–
S=C([S-])NCCNC(=S)[S-].[Mn+2],inactive,–
CCCCC(CC)CN1C(=O)C2C3C=CC(C3)C2C1=O (stereo not given),inactive,–
CC(C)(c1ccc(O)cc1)c1ccc(O)cc1,inactive,–
